SENP7 block – SENP7 protease inhibition; hit rate 1.5% among 330,000; recombinant SENP7, Z-RLRGG-aminoluciferin luminescence, 40 min; Q9BQF6; inhibition, % at 5 µM;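 active = inhibition above about 50% at the single test dose, limit read from the data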
Target sequence (Q9BQF6 706-1050 limits assumed): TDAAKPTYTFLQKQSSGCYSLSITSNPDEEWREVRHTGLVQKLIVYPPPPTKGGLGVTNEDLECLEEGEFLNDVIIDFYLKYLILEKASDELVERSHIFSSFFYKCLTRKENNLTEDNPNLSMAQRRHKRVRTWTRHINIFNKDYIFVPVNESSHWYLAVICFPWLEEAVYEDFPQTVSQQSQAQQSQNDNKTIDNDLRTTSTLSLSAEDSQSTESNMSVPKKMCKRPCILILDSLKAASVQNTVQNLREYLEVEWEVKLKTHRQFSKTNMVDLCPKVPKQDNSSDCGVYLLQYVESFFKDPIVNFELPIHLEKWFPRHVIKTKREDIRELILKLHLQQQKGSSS
AHR act – activators of human aryl hydrocarbon receptor; P35869; AHR-responsive luciferase reporter cells, luminescence; activation, % at 5 µM; AID 2796; hit rate 2.5% among 320,000; in the data active = activation above about 47%
SENP8 block-1 – inhibitors of human SENP8 protease; Q96LD8; recombinant SENP8, Nedd8 substrate fluorescence; inhibition, % at 20 µM; hit rate 0.64% among 360,000; AID 602440; in the data active = inhibition mostly above about 40%, no sharp cut-off; inactive = mostly below about 27%
Target sequence (Q96LD8 whole entry, looked up): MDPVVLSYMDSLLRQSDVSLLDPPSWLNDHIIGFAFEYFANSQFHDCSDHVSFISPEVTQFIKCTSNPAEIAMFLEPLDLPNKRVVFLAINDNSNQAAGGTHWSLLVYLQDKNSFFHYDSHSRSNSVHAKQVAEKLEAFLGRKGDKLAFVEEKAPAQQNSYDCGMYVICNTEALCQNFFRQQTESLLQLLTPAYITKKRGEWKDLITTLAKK
SENP6 block – inhibitors of human SENP6 protease; AID 2599; Q9GZR1; hit rate 1.8% among 330,000; Recombinant SENP6 catalytic domain, aminoluciferin luminescence; inhibition, % at 10 µM;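 active = inhibition above about 50% at the single tested dose, limit read from the data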
EBI2 antag – antagonists of human EBI2 receptor; EBI2 beta-arrestin recruitment, luminescence, 7a,25-OHC stimulated; inhibition, % at 5 µM; hit rate 0.81% among 360,000; in the data active = inhibition above about 38%;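 also: enzyme fragment complementation signal reports receptor beta-arrestin coupling in cells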
SENP8 block-2 – SENP8 protease inhibition | Q96LD8 | purified SENP8, Z-RLRGG-aminoluciferin cleavage, luminescence | inhibition, % at 10 µM | hit rate 1.2% among 330,000 | AID 2540; in the data active = inhibition above about 50%
AHR act cf – confirmation of human aryl hydrocarbon receptor activators. shares compounds with AHR act. human cells, AHR-responsive luciferase reporter, luminescence. activation, % at 9 µM. hit rate 87% among 2,300. AID 2845; in the data active = activation above about 49%;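 also: HepG2 hepatoma cells carrying a DRE-driven firefly luciferase reporter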
PXR counter – activates human PXR in AHR activator counter-screen; shares compounds with AHR act; hit rate 88% among 2,300; AID 434939; cell-based PXR reporter, luciferase luminescence; activation, % at 11.6 µM; in the data active = activation above about 11%;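 also: human hepatoma DPX-2 cells expressing full-length human PXR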
Hits are given with their value; . = inactive; / = no result given. Most compounds without a hit are left out; they make up all but 5% or so of the library.

SMILES | SENP7 block | AHR act | SENP8 block-1 | SENP6 block | EBI2 antag | SENP8 block-2 | AHR act cf | PXR counter
CCNC(=O)c1ccccc1-c1nc(-c2ccccc2OC)no1 | . | . | . | . | . | . | / | /
CC1Oc2ccccc2OC1(O)c1ccccn1 (stereo unspecified) | . | . | . | . | . | . | / | /
COc1ccc(NC(=S)N(CCc2c(C)[nH]c3ccc(C)cc23)Cc2ccco2)cc1 | . | 100 | . | . | . | . | 84 | 111
Cc1cc(C)c(C#N)c(Nc2ccc3c(c2)OCCO3)n1 | . | 86.0 | . | . | . | . | 103.1 | 22.0
O=C(Nc1ccccc1C(=O)N/N=C/c1ccco1)c1ccc(Cl)cc1 | . | 86.5 | . | . | . | . | 94.1 | 29.9
Cc1nc2c(=O)[nH]c(=S)n(C)c2nc1C | . | 81.4 | . | . | . | . | 56.3 | .
COc1c(CC=C(C)C)c(O)cc2oc(=O)c3c4ccc(O)cc4oc3c12 | . | . | . | . | . | . | / | /
Brc1ccc(-c2ccc(/C=N/Nc3nc4ccccc4[nH]3)o2)cc1 | . | 98.4 | . | . | . | . | 121.4 | 12.4
O=C(c1cccs1)N1CCN(c2nc3c(F)cc(F)cc3s2)CC1 | . | . | . | . | . | . | / | /
COc1cc2ncnc(Nc3ccc4c(c3)OCO4)c2cc1OC | . | 104 | . | . | . | . | 101 | 25
O=C(COC(=O)CN1C(=O)NC2(CCCC2)C1=O)NCc1ccc(Cl)cc1Cl | . | . | . | . | . | . | / | /
O=C(Nc1cc(F)c(Br)cc1F)c1ccc(Cl)cc1 | . | 83 | . | . | . | . | 98 | 31
O=C(Cc1c(Cl)cccc1Cl)OCC(=O)N1CCOCC1 | . | . | . | . | . | . | / | /
COc1ccc2nc(C)cc(N/N=C/c3ccc(F)cc3)c2c1 | . | 80 | . | . | . | . | 69 | /
Nc1nc(/C=C/c2ccc(F)cc2)nc(-c2ccccc2O)n1 | . | 109 | . | . | . | . | 136 | 18
CC(C)c1c(C#N)c(N)nc(SCC(=O)c2cc3ccccc3oc2=O)c1C#N | . | . | . | . | . | . | / | /
Cc1c(Cl)cccc1NC(=O)c1cc(-c2ccccc2O)n[nH]1 | . | . | . | . | . | . | / | /
CCCC(=O)Nc1ccc(C(=O)N/N=C/c2ccc([N+](=O)[O-])o2)cc1 | . | . | . | . | . | . | / | /
COc1ccc(-c2cc3cc(OC)c(OC)cc3c(C)n2)cc1C | . | 96 | . | . | . | . | 58 | 29
COc1ccccc1NC(=O)C1CCCN(c2cnccn2)C1 (stereo unspecified) | . | 96 | . | . | . | . | 80 | 24
CCC(C)C(=O)Nc1nnc(-c2cccs2)s1 (stereo unspecified) | . | 84 | . | . | . | . | 81 | 48
COc1cccc(C(=O)Oc2ccc(N3C(=O)CCC3=O)c(C)c2)c1 | . | . | . | . | . | . | / | /
COc1ccc(C(=O)Nc2ccc(Nc3ccccc3)cc2)cc1[N+](=O)[O-] | . | . | . | . | . | . | / | /
Cc1ccccc1NC(=O)Nc1ccccc1C(N)=O | . | . | . | . | . | . | / | /
Cc1ccc(-c2csc(-c3c[nH]c4ccccc34)n2)c(C)c1 | . | 106 | . | . | . | . | 115 | 24
SMILES | SENP7 block | AHR act | SENP8 block-1 | SENP6 block | EBI2 antag | SENP8 block-2 | AHR act cf | PXR counter
Cc1c(/C=N/NC(=O)COc2ccccc2[N+](=O)[O-])c2ccccc2n1C | . | 81 | . | . | . | . | 95 | 101
COc1ccccc1-c1cn(-c2ccccc2)c(=S)[nH]1 | . | 112 | . | . | . | . | 109 | 105
CCOC(=O)CNC(=O)/C=C/c1ccc2c(c1)OCO2 | . | . | . | . | . | . | / | /
O=c1[nH]nc(Cc2ncc(C(F)(F)F)cc2Cl)c2ccccc12 | . | . | . | . | . | . | / | /
CN(C)c1ccc(NC2=C(Cl)C(=O)c3ccccc3C2=O)cc1 | . | 135 | 43 | . | . | . | 76 | 13
CCc1ccc(NC(=O)c2ccc3nc(N)sc3c2)cc1 | . | 99 | . | . | . | . | 51 | 18
COc1ccc(C)cc1NC(=O)Cc1csc(NC(=O)Nc2ccccc2OC)n1 | / | / | . | / | . | / | / | /
COc1ccccc1-c1nnc(SCC(=O)Nc2c(Cl)cccc2Cl)o1 | . | 80 | . | . | . | . | 95 | 83
c1ccc(-c2cc3c(-n4cccc4)ncnc3o2)cc1 | . | 86 | . | . | . | . | 105 | 23
NC(=O)c1cc2ccccc2o/c1=N\NC(=O)c1ccncc1 | . | 127 | . | . | . | . | 137 | 15
COc1cccc(C(=O)NCC(=O)NCc2cc(=O)n(C)c(=O)n2C)c1OC | . | . | . | . | . | . | / | /
CCNC(=S)N/N=C/c1cn(Cc2ccc(F)cc2)c2ccccc12 | . | . | . | . | . | . | / | /
C/C(=N\NC(=O)c1ccc(C(=O)N/N=C(\C)c2ccco2)o1)c1ccco1 | . | 108.2 | . | . | . | . | . | .
COc1ccccc1/C=C/C(=O)NCC(=O)N/N=C/c1cc(Br)ccc1OC | . | . | . | . | . | . | / | /
Cc1sc2ncnc(NCCCn3ccnc3)c2c1C | . | 127 | . | . | . | . | 102 | 22
O=C1NC(c2ccc(Br)cc2)Nc2ccccc21 (stereo unspecified) | . | 80 | . | . | . | . | 62 | 22
O=C(Nc1ccc(Br)cc1)c1cccc(-n2cnnn2)c1 | . | 91 | . | . | . | . | 103 | 29
O=C(CCNC(=O)c1ccccc1Cl)NCCc1ccc(C(F)(F)F)cc1 | . | . | . | . | . | . | / | /
CC1CCN(c2ccccc2NC(=S)NC(=O)c2ccc(-c3cccc([N+](=O)[O-])c3)o2)CC1 | . | . | . | . | . | . | / | /
COC(=O)c1oc2ccc(Cl)cc2c1-n1cccc1 | . | . | . | . | . | . | / | /
COCC(=O)Nc1nnc(-c2cccs2)s1 | . | 81 | . | . | . | . | 94 | /
c1ccc2sc(N3CCCCC3)nc2c1 | / | / | . | / | . | / | / | /
CCN1CCN(C(=O)CN(c2ccc(F)c(Cl)c2)S(C)(=O)=O)CC1 | . | . | . | . | . | . | / | /
COc1ccc(OC)c(NC(=O)C2CC(/C=C/c3ccccc3)=NO2)c1 (stereo unspecified) | . | . | . | . | . | . | / | /
O=C(Nc1ccccc1-c1ccccc1)c1ccccc1 | . | . | . | . | . | . | / | /
CCCNC(=O)C1(C)CCN(C(=O)c2ccccc2OC)C1 (stereo unspecified) | / | / | . | / | . | / | / | /
O=C(Nc1ccccc1C(=O)Nc1ccccc1)c1cccs1 | . | 92 | . | . | . | . | 89 | 30
Cc1ccc(NC(=O)c2ccc(S(=O)(=O)N3CCCC3)cc2)cc1 | . | . | . | . | . | . | / | /

Assay outcomes as filed in PubChem.
